Unmarked numbers belong to inactive results. Inconclusive results are not listed. Calls of active or inactive are those of the source. Unless noted, calls follow the shape of the dose curve; as a rule, active = well fitted curve in the direction sought with a large enough effect in the repeat runs; inconclusive = weak or mixed curves; inactive = no such curve, though single readings can be large; an effect the other way counts as inactive or inconclusive.

Assay [1] deals with Thyrotropin-releasing hormone receptor (Homo sapiens) (UniProt P34981). The assay is described as follows: qHTS assay to identify small molecule agonists of the thyrotropin-releasing hormone receptor (TRHR) signaling pathway (AID 1346891; calls by dose curve;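 also: HEK293 cells expressing TRHR with calcium dye readout; series mostly up to about 58 µM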). In short, it runs like this: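 Cells: TRHR-Hek293, seeded and incubated 18 h. Dye loading: 2 h at 37 °C. Compound added from DMSO stock by pin tool. Read-out: kinetic calcium fluorescence over 3 min.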
(In general: qHTS replaces the single test concentration by a dilution series.)

Assay [2] can be described thus: Human pregnane X receptor (PXR) small molecule agonists, qHTS cell viability counter screen (AID 1346977). Also: nearly all actives have a fitted effect of over 50% in size. The method in brief: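 Cytotoxicity counter screen run in the same wells as the PXR luciferase assay, using PXR-Luc HepG2 cells in charcoal-stripped serum medium. Viability: CellTiter-Fluor fluorescence after 24hr compound treatment.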
Assay [3] can be described thus: Caspase-3/7 induction in HepG2 cells by small molecules, qHTS assay (AID 1346978). Also: nearly all actives have a fitted effect of over 15% in size. In short, it runs like this: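 Wild-type HepG2 cells (2,000/well) were settled 5 h at 37 C, 5% CO2, then exposed to compounds in DMSO for 17 h. Caspase-3/7 activity was read by luminescence 30 min after adding Caspase-Glo 3/7 reagent at room temperature.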
Assay [4] is described as follows: Caspase-3/7 induction in CHO-K1 cells by small molecules, qHTS cell viability counter screen (AID 1346979). Also: nearly all actives have a fitted effect of over 35% in size. The method in brief:
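Cytotoxicity counter screen run in parallel with the caspase-3/7 assay: CHO-K1 cells, 16hr compound treatment at 37C, then CellTiter-Fluor for 1hr before fluorescence reading.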

Assay [5] in a line: Caspase-3/7 induction in CHO-K1 cells by small molecules, qHTS assay (AID 1346980). Also: nearly all actives have a fitted effect of over 15% in size. The method in brief:
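Wild-type cells were seeded at 1,500 per well and settled 5 hr at 37 C, 5% CO2, then exposed to DMSO-dissolved compounds for 17 hr. Caspase-Glo 3/7 reagent was added, and luminescence was read after 30min at room temperature.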

Assay [6] is described as follows: Caspase-3/7 induction in HepG2 cells by small molecules, qHTS cell viability counter screen (AID 1346981). Also: series mostly up to about 92 µM; nearly all actives have a fitted effect of over 30% in size. The method in brief: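 After a 5-hr attachment period at 37 C and 5% CO2, wild-type HepG2 cells received compounds in DMSO. Sixteen hours later CellTiter-Fluor was dispensed and the fluorescent signal quantified after a further hour.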
Assay [7] addresses Nuclear receptor subfamily 1 group I member 2 (Homo sapiens) (UniProt O75469). The assay is described as follows: Human pregnane X receptor (PXR) small molecule agonists, qHTS assay (AID 1346982). Also: nearly all actives have a fitted effect of over 35% in size. The method in brief: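 Tox21 qHTS; PXR-Luc HepG2; compounds pinned from DMSO; 24 hr, 37 C; ONE-Glo luciferase detection, 30 min room temperature.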
Assay [8] addresses Acetylcholinesterase (Homo sapiens) (UniProt P22303). The assay is described as follows: Acetylcholinesterase (AChE) small molecule antagonists: colormetric cell-based qHTS assay (AID 1347395; calls by dose curve; also: nearly all actives have a fitted effect of over 30% in size; also: potency is read from the fitted curve at half-maximal effect). In short, it runs like this:
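Cells (SH-SY5Y, 2,000 per well) are seeded and left overnight at 37 C. Compound is added for 30 min, then DTNB and acetylthiocholine for a further 90 min at 37 C before absorbance-based thiocholine detection.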

Assay [9] shares this target. As to the kind of experiment: Acetylcholinesterase (AChE) small molecule antagonists: enzyme-based qHTS assay (AID 1347397; calls by dose curve; also: nearly all actives have a fitted effect of over 55% in size). The following applies: Potency: AChE enzyme activity inhibition; outcome: AChE enzyme activity inhibition. In short, it runs like this:
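Tox21 library chemicals are tested in qHTS format against recombinant human AChE. The enzyme, dispensed at 50 mU/mL, sits with compound for 30 min at room temperature. A DTNB–acetylthiocholine cocktail follows, and colour is read after 10 min.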

The target is the same in assay [10]. As to the kind of experiment: Acetylcholinesterase (AChE) small molecule antagonists: fluorescence cell-based qHTS assay (AID 1347398; calls by dose curve; also: nearly all actives have a fitted effect of over 50% in size; also: potency is read from the fitted curve at half-maximal effect). The following applies: Potency: AChE activity; outcome: AChE activity. The method in brief:
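Cellular AChE inhibition: SH-SY5Y cells treated with test chemical for 30 min at 37 C, then acetylthiocholine hydrolysis followed over 40 min at room temperature via thiocholine-reactive Thiolite Green fluorescence (490/520 nm).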

The target in assay [11] is Cytochrome P450 2D6 (Homo sapiens) (UniProt P10635). As to the kind of experiment: Cytochrome P450 Family 2 Subfamily D Member 6 (CYP2D6) small molecule antagonists: luciferase reporter qHTS assay (AID 1671196). Also: series mostly up to about 120 µM; nearly all actives have a fitted effect of over 50% in size. The method in brief:
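Room-temperature luminescent CYP2D6 activity assay: compound preincubated 10 min with enzyme–substrate mix, NADPH-initiated reaction 1 h, detection reagent 20 min before reading.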

Assay [12] concerns the target Cytochrome P450 2C19 (Homo sapiens) (UniProt P33261). As to the kind of experiment: Cytochrome P450 Family 2 Subfamily C Member 19 (CYP2C19) small molecule antagonists: luciferase reporter qHTS assay (AID 1671197). Also: nearly all actives have a fitted effect of over 65% in size. Also: potency is read from the fitted curve at half-maximal effect. In short, it runs like this: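 CYP2C19 P450-Glo, 1536-well qHTS. Cpd + enzyme/proluciferin substrate 10 min RT; + NADPH regen, 37C 1 h; stop with luciferin detection reagent, 20 min RT, luminescence (RLU). Pos ctrl ketoconazole.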
Background: Reporter assays use an easily measured gene product as a stand-in for the process of interest.

Assay [13] addresses Cytochrome P450 2C9 (Homo sapiens) (UniProt P11712). The assay is described as follows: Cytochrome P450 Family 2 Subfamily C Member 9 (CYP2C9) small molecule antagonists: luciferase reporter qHTS assay (AID 1671198). Also: nearly all actives have a fitted effect of over 50% in size. Also: potency is read from the fitted curve at half-maximal effect. The method in brief: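 CYP2C9 activity was measured with a P450-Glo proluciferin substrate. Enzyme–substrate mix was held with compound for 10 min at room temperature, then NADPH regeneration solution was added for 1 h at 37C. Luciferin product was read as luminescence.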

Assay [14] concerns the target Cytochrome P450 1A2 (Homo sapiens) (UniProt P05177). The assay is described as follows: Cytochrome P450 Family 1 Subfamily A Member 2 (CYP1A2) small molecule antagonists: luciferase reporter qHTS assay (AID 1671199). Also: nearly all actives have a fitted effect of over 50% in size. Also: potency is read from the fitted curve at half-maximal effect. The method in brief:
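Room-temperature CYP1A2 reaction with proluciferin substrate: compounds added from DMSO, 10 min preincubation, NADPH regeneration for 1 h. Luciferin detection reagent then added; luminescence recorded as RLU.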

Assay [15] concerns the target Voltage-gated inwardly rectifying potassium channel KCNH2 (Homo sapiens) (UniProt Q12809). The assay is described as follows: Human Ether-a-go-go-Related Gene (hERG) channel small molecule antagonists: fluorescence cell-based qHTS assay (AID 1671200). In short, it runs like this: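 Fluorescence at 540 nm emission (480 nm excitation) was recorded kinetically for 2 min at 1-second intervals once the thallium-containing stimulus reached cells previously loaded with FluxOR II dye.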
On the technique in general: hERG is a cardiac potassium channel; its block is linked to QT prolongation.

Assay [16] deals with Cytochrome P450 3A4 (Homo sapiens) (UniProt P08684). The assay is described as follows: Cytochrome P450 Family 3 Subfamily A Member 4 (CYP3A4) small molecule antagonists: luciferase reporter qHTS assay (AID 1671201). The method in brief:
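qHTS, 1536-well. CYP3A4 + proluciferin substrate, cpd 10 min RT → NADPH regen 1 h RT → detection reagent 20 min → luminescence (RLU). Ketoconazole positive control.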

Assay [17] concerns the target Acetylcholinesterase (Homo sapiens) (UniProt P22303). The assay is described as follows: Acetylcholinesterase (AChE) small molecule antagonists: enzyme-based qHTS assay with human liver microsomes (AID 1347399; calls by dose curve; also: nearly all actives have a fitted effect of over 60% in size). The following applies: Potency: qHTS inhibition; outcome: qHTS inhibition. In short, it runs like this: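 Recombinant human AChE (50 mU/mL in the enzyme mix) and human liver microsomes (0.25 mg/mL final) were preincubated with compound and NADPH (0.25 mg/mL final) for 30 min at 37 C. Acetylthiocholine/DTNB was then added; thiocholine was read colorimetrically after 10 min at room temperature.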

Assay [18] has as its target Nuclear receptor subfamily 1 group I member 2 (Rattus norvegicus) (UniProt Q9R1A7). The assay is described as follows: Rat pregnane X receptor (rPXR) activation by small molecules, qHTS assay (AID 1346983). Also: nearly all actives have a fitted effect of over 20% in size. As to conditions: rPXR luciferase reporter cells, One-Glo luminescence, 24 h; stronger effect = higher value. In short, it runs like this: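 Cell-based rPXR luciferase reporter assay, 2,000 cells per well, rested 5hr at 37 C before compound addition in DMSO, then 24 hr at 37 C. One-Glo reagent was added and luminescence read after 30 min at room temperature.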

In assay [19] the target is Nuclear receptor subfamily 1 group I member 2 (Homo sapiens) (UniProt O75469). As to the kind of experiment: Human pregnane X receptor (PXR) activation by small molecules, qHTS assay (AID 1346985). Also: nearly all actives have a fitted effect of over 40% in size. In short, it runs like this:
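DPX-2 cells (HepG2 co-transfected with a PXR response element and a CYP3A4-promoter luciferase construct) were seeded at 2,000 per well, rested 5 hr at 37C, then exposed to DMSO-dissolved compounds for 24 hr. Activation was read as luciferase luminescence.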
% is scaled to controls: 0 for no effect and ±100 for the full control effect.

Chain of Cytochrome P450 1A2 (Homo sapiens) (P05177 whole entry, looked up): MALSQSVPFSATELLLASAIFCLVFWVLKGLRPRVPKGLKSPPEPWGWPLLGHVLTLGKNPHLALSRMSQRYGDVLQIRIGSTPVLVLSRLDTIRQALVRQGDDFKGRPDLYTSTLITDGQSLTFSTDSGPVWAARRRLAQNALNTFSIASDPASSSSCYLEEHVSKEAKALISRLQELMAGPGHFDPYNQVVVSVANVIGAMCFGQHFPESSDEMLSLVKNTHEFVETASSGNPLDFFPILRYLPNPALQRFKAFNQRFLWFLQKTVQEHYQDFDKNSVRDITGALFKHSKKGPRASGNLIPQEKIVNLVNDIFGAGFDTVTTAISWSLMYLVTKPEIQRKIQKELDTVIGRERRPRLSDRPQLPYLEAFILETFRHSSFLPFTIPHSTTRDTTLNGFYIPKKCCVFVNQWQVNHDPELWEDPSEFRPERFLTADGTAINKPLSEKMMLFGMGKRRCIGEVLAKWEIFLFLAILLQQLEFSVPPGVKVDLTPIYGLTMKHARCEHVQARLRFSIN
Chain of Cytochrome P450 2C19 (Homo sapiens) (P33261 whole entry, looked up): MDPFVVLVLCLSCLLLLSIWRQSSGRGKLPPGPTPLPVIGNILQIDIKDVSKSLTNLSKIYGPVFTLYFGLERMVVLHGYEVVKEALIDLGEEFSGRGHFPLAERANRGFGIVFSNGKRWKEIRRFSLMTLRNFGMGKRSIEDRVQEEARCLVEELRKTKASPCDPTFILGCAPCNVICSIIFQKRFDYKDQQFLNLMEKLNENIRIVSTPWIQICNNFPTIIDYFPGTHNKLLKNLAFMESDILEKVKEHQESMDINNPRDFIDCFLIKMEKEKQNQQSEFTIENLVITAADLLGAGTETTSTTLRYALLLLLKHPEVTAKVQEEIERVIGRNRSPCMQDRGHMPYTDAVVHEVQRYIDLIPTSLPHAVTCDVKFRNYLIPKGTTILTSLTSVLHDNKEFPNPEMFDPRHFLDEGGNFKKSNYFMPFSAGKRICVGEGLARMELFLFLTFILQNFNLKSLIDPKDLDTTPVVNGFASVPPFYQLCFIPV
Chain of Cytochrome P450 2D6 (Homo sapiens) (P10635 whole entry, looked up): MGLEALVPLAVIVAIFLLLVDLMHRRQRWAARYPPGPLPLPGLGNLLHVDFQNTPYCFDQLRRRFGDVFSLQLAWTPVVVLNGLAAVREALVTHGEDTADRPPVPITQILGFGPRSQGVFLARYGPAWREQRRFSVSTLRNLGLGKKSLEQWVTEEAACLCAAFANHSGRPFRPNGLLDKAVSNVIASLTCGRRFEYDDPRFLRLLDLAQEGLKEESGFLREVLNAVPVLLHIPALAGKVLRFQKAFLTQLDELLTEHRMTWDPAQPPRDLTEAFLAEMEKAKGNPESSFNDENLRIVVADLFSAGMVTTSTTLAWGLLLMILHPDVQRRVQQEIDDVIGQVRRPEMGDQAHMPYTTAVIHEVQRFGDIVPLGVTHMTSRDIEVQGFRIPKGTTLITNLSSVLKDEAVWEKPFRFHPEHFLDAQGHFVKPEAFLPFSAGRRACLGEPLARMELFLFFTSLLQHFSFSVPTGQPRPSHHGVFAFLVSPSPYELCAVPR
Chain of Thyrotropin-releasing hormone receptor (Homo sapiens) (P34981 whole entry, looked up): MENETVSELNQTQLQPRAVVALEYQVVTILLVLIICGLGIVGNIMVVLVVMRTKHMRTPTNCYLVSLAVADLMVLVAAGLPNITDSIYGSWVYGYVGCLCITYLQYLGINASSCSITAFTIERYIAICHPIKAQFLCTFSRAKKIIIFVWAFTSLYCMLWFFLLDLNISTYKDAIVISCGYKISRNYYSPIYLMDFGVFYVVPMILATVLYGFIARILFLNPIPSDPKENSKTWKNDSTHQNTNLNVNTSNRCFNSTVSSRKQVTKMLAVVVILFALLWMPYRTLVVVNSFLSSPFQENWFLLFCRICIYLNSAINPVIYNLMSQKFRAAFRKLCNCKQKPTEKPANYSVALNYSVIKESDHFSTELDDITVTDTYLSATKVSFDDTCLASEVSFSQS
Chain of Cytochrome P450 3A4 (Homo sapiens) (P08684 whole entry, looked up): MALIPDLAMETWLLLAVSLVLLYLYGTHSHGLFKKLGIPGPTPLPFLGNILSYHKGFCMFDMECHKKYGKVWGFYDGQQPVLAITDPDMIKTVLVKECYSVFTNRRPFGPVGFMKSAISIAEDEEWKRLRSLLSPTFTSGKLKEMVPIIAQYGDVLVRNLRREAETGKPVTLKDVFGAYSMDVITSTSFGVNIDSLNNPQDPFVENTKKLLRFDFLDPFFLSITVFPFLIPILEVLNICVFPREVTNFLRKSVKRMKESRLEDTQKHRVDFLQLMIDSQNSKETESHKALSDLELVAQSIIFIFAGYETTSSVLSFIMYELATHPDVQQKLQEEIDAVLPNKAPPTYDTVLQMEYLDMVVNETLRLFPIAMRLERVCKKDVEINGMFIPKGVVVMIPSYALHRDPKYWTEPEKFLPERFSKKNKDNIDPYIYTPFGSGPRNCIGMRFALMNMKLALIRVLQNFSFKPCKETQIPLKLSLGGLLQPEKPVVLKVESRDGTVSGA
Chain of Voltage-gated inwardly rectifying potassium channel KCNH2 (Homo sapiens) (Q12809 whole entry, looked up): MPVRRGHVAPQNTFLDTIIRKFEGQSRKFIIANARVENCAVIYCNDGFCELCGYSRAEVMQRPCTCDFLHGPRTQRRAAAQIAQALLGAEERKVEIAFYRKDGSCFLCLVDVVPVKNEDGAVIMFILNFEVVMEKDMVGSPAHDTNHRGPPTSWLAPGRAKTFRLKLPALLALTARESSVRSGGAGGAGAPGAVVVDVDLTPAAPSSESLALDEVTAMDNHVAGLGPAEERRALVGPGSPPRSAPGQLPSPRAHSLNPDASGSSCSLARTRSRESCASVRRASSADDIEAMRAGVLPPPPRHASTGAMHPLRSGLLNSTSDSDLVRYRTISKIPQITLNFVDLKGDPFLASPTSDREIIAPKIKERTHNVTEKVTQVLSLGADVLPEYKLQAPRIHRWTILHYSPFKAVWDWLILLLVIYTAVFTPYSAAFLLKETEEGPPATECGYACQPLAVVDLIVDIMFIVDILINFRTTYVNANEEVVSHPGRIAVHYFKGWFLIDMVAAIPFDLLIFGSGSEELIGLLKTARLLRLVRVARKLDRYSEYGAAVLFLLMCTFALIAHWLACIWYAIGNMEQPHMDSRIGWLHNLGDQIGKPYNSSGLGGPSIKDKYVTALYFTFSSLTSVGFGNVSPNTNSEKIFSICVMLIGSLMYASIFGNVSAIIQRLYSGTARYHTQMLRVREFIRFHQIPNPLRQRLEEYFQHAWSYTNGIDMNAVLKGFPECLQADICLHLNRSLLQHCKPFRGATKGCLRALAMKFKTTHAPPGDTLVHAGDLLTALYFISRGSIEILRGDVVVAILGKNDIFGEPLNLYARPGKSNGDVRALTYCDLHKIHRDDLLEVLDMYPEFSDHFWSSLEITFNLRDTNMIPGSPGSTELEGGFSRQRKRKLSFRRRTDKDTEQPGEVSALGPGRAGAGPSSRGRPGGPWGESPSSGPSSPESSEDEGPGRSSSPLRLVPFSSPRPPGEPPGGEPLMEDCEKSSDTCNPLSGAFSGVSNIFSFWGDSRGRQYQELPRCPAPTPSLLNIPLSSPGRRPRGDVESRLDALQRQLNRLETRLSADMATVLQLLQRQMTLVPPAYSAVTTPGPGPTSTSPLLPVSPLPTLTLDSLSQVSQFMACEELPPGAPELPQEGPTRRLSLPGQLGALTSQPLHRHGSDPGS
Chain of Nuclear receptor subfamily 1 group I member 2 (Homo sapiens) (O75469 whole entry, looked up): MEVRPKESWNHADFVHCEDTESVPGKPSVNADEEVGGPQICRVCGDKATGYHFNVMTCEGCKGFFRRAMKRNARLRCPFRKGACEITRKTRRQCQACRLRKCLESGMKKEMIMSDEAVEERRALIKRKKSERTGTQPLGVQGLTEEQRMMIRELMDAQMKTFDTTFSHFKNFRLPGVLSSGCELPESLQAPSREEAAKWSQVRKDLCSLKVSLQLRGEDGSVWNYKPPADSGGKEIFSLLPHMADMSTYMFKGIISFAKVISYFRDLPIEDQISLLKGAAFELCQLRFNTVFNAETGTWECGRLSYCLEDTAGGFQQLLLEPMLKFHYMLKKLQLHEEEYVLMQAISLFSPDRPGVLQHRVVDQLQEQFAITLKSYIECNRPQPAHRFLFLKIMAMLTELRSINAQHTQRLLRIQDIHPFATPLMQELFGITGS
Chain of Acetylcholinesterase (Homo sapiens) (P22303 whole entry, looked up): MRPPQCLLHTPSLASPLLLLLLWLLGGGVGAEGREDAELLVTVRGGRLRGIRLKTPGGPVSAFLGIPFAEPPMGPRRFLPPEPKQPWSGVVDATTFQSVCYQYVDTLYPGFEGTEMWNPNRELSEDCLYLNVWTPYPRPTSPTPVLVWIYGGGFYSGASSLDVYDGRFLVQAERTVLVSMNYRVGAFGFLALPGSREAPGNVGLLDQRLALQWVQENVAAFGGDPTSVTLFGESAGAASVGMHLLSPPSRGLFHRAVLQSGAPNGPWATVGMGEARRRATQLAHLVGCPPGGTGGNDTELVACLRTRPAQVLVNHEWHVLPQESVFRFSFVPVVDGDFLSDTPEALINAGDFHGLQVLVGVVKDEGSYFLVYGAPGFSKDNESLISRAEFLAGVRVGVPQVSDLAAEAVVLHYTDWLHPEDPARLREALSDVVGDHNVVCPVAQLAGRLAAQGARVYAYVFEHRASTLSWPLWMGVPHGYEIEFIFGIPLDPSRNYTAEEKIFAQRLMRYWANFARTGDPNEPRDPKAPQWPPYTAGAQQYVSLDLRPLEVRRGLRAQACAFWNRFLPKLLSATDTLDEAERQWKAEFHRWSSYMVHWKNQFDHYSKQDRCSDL

Turning to `[O-][Br+2]([O-])O`, the molecule was classed as inactive in [1], in [3] and in [5]. Moreover, the Potency result in assay [2], in assay [4], in [6], in [7], in assay [8] and in assay [9] was “inactive” throughout. In addition, the Potency entry in assay [10], in [11], in [12], in assay [13], in assay [14] and in assay [15] was “inactive” throughout. In addition, the Potency result in assay [16] is “inactive”.
For the molecule `CCC(CC)(CNC(=O)CCCO)c1cccc(OC)c1`, the outcome in assay [1], in [3] and in assay [5] was inactive. In addition, the Potency entry in assay [2], in assay [4], in assay [6], in assay [7], in [8] and in assay [10] was “inactive” each time. Further, the Potency entry in assay [14] and in assay [15] was “inactive” in each case. Also, in [12], the Potency is 7.76 µM (active).
For `O=C(O)C(F)(F)C(F)(F)C(F)(F)C(F)(F)C(F)(F)C(F)(F)F`, the outcome in assay [1], in assay [3] and in assay [5] was inactive. Further, the Potency result in assay [2], in assay [4], in assay [6], in assay [7], in assay [10] and in assay [17] was “inactive” in each case. In addition, the Potency entry in [11], in [12], in [15] and in [16] was “inactive” in each case. For the same molecule, the Potency in assay [13] was 6.33 µM (active).
With `NCC1(CC(=O)O)CCCCC1`, the call in assay [1], in [3] and in assay [5] was inactive. Moreover, the Potency result in [2], in [4], in assay [6], in assay [7], in assay [8] and in assay [10] was “inactive” in each case. Further, the Potency entry in assay [11], in [12], in [13], in [14], in assay [15] and in [16] was “inactive” in each case.
For `CC[C@@H](CO)NC(=O)[C@@H]1C=C2c3cccc4c3c(cn4C)C[C@H]2N(C)C1`, the molecule was classed as inactive in [1], in assay [3] and in [5]. In addition, the Potency result in [2], in assay [4], in assay [6], in [19], in assay [17] and in assay [12] was “inactive” in each case. Also, the Potency entry in [15] was “inactive”. In addition, in assay [18], the max activation was 4.36%. Moreover, the Potency is 2.45 µM (active) in [8] and 1.1 µM (active) in assay [10].
Regarding `CCC1(CC)C(=O)C=CNC1=O`, the outcome in assay [1], in [3] and in assay [5] was inactive. Also, the Potency entry in assay [2], in assay [4], in [6], in assay [7], in assay [8] and in [9] was “inactive” in each case. The Potency entry in assay [10], in assay [17], in assay [15] and in [16] was “inactive” each time. The Potency in [14] is 15.5 µM (active).
On to `Cc1ccc2cc(C)ccc2c1`, for which the outcome in assay [1], in assay [3] and in assay [5] was inactive. For the same molecule, the Potency result in assay [2], in [4], in [6], in assay [7], in assay [8] and in assay [9] was “inactive” in each case. Besides, the Potency result in assay [10], in [11], in assay [12], in [13], in assay [15] and in assay [16] was “inactive” in each case.
As for `CC(=NC#N)N(C)Cc1ccc(Cl)nc1`, the result in [1], in assay [3] and in assay [5] was inactive. In addition, the Potency entry in [2], in [4], in [6], in [7], in assay [9] and in assay [10] was “inactive” each time. The Potency entry in [17], in assay [11], in [14], in [15] and in assay [16] was “inactive” each time.
For the molecule `CCCC(C)C1(CC)C(=O)N=C(S)NC1=O` (stereo unspecified), the molecule was classed as inactive in assay [1], in assay [3] and in [5]. Also, the Potency result in [2], in assay [4], in assay [6] and in [15] was “inactive” in each case. Moreover, the max activation in [18] is -4.4%.
